# Results as given in the supplement of paper PMC3334620.
# In all, about 33,000 sequences were measured (“E-score (-0.5 to 0.5)”: median about -0.016, highest 2% from about 0.32 on). Shown is part of a subset that was picked to be rich in the highest values.
# Target: T1, Stp1 (UniProt B3LFK1)
# T1 sequence: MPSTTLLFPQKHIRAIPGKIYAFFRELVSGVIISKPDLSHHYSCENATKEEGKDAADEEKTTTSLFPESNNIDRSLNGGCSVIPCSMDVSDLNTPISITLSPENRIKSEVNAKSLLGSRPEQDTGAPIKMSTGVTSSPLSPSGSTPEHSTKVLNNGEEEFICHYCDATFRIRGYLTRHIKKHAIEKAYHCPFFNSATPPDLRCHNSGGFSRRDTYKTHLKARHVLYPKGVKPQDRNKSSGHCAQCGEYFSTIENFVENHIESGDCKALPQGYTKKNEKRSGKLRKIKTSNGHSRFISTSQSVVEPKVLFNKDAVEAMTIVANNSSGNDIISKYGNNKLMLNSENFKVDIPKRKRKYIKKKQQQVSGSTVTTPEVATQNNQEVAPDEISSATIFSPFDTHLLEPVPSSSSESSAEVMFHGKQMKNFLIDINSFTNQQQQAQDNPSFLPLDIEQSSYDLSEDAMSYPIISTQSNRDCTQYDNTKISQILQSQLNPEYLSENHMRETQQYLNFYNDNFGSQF
# Experiment: PBM E-score (8-mer binding enrichment) (E-score (-0.5 to 0.5)); higher = stronger / more preferred TF binding
# Settings: protein concentration: 200 nM; construct: GST-full length
# Description: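 Universal 'all 10-mer' protein binding microarrays (Agilent AMADID 015681) probed with GST-tagged S. cerevisiae TFs (full-length or DBD) made by in vitro transcription/translation (PURExpress), about 100-200 nM. Bound TF was detected with fluorescent anti-GST. Each ungapped 8-mer (which stands for itself and its reverse complement) is scored by the PBM enrichment score (E-score), a modified Wilcoxon-Mann-Whitney statistic from -0.5 to +0.5, computed with the Universal PBM Analysis Suite. Scale: above 0.35 generally sequence-specific binding.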
row,Sequence,PBM E-score
1,CCCCCGCG,-0.0598
2,CCGTATCG,0.215
3,ACGCCGGG,-0.0857
4,GCCTGGAA,-0.133
5,GCGCGGAA,0.263
6,AAAGCCAC,0.123
7,CAGAGCTG,-0.147
8,CAACCTGG,-0.101
9,ACTACGGA,-0.0355
10,ACGGCGGA,0.314
11,GTTAAGAA,0.0825
12,GGCTGAAA,0.103
13,GAGCTCTA,-0.101
14,CACTAAAA,0.123
15,AGGCGTCC,-0.0371
16,CGCGCCTC,0.377
17,GACGGAAC,-0.0397
18,CGAGGCAG,0.12
19,CAGGATTC,-0.173
20,CTAATGCC,0.221
21,CCCGTGCC,0.33
22,GAAAGGCC,0.272

row,Sequence,PBM E-score
1,AGACGGCG,0.463
2,ACCGGCAA,-0.0651
3,CACCGCGC,0.166
4,GACTGCTC,-0.287
5,ACAGGTAG,-0.126
6,AGCGGCAA,0.321
7,GGGCGACA,0.0209
8,ATAAGGCA,0.299
9,CAGAGCCA,-0.148
10,GCCGTTCC,0.432
11,GCGAGGCA,0.439
12,CGGACCGA,0.0676
13,ATGCCGGA,0.0395
14,CATTGCGG,0.158
15,CACGCTAC,-0.0658
16,GAAGCTGC,-0.188
17,ATGAGGAA,-0.0278
18,CAAGGCAC,0.356
19,AGCGGCAC,0.457
20,AAAGGCAA,0.263
21,GAGTACGA,0.0292
22,AGGCATGA,-0.0157

row,Sequence,PBM E-score
1,GTCGCAAC,-0.0752
2,CGGCACAG,0.398
3,CAAGGCAA,0.264
4,ACTCCGCG,0.068
5,ACCGCGGG,0.0822
6,ATACGGCA,0.483
7,TATCTCCA,0.103
8,CTGTGCCC,0.242
9,CGGCGCTC,0.427
10,AGTTGAGG,-0.0375
11,TGGCTCAA,0.00085
12,ACCCGTTC,0.0622
13,AATCATTC,0.146
14,AGGGATTG,-0.0197
15,CAACGGCC,0.173
16,CGCGCGAG,0.239
17,ATGCGGCA,0.467
18,AGCGGCCG,0.285
19,CACCGCGA,-0.0402
20,CCGCCGAG,0.083
21,AACGCGGC,0.443
22,CCCGTGTA,0.0889

row,Sequence,PBM E-score
1,CCCTCAGG,-0.224
2,CGGCAACA,0.368
3,GATAGGGC,0.0849
4,AGCCGTGC,0.465
5,ACCGACGA,-0.0695
6,CCAGAGAG,-0.245
7,ACGCGCCA,0.0175
8,CCTGCGGA,0.0839
9,AACGCGCC,0.361
10,ATCGCTGA,-0.0887
11,ACCGTCGC,0.0157
12,AAGGCGTA,0.234
13,AGTGCCGC,0.477
14,CCGACTTA,0.0516
15,ACGAGGAT,-0.102
16,ACAAAGTG,-0.0329
17,AGCGGGGC,0.0451
18,GGGAGGCA,0.00612
19,TCCGCAGA,-0.0849
20,AAGGCATG,0.158
21,GCAGGCAC,0.0604
22,GACCAACC,-0.152

row,Sequence,PBM E-score
1,CAGGCGCC,0.286
2,AGAGGTCG,-0.096
3,CTGCCGAA,0.127
4,AGGAGGAT,-0.107
5,CTAGCCGA,-0.0941
6,ACGGAGCT,0.087
7,CATAATGC,0.0509
8,GACGCGCA,-0.105
9,GGCGGCTA,0.207
10,AGCCTCGA,-0.172
11,CTCAATTC,0.0345
12,GAATCTCC,-0.122
13,AATCGATG,0.174
14,CATGTGGG,-0.144
15,CGCGTGCC,0.325
16,CTCCCTGC,-0.293
17,GACGCCAC,0.0288
18,TAGGCACA,0.132
19,TATCGAGA,-0.0215
20,AGACGGAT,0.14
21,CGGTAAGA,0.0116
22,CCGCATTC,0.105
